DRD3 agonist: agonists of human D3 dopamine receptor | max activation, % | actives 0.58% (n = 410,000) | D3R DiscoveRx beta-arrestin cells, luminescence, 90 min | AID 652048; in the data active = max activation above about 30%; note: 0% is about no effect
Target sequence (P35462 whole entry, looked up): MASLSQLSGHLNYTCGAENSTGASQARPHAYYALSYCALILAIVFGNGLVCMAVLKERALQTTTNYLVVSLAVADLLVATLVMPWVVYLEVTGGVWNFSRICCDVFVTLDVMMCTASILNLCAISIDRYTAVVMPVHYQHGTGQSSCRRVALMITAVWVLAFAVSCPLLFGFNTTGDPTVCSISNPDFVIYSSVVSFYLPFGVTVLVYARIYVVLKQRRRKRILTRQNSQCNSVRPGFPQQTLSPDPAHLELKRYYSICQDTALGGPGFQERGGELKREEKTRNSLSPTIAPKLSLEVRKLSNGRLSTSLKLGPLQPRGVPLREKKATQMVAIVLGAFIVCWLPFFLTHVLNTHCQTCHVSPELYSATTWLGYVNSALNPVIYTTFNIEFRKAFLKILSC
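Cells at 1500/well, incubated overnight, then treated with pinned compounds (dopamine as control) for 90 min at 37 degrees C. DiscoveRx reagent added for 30 - 60 minutes at room temperature; luminescence read.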
D3 antag: antagonists of human D3 dopamine receptor | P35462 | D3R cells, DiscoveRx beta-arrestin luminescence, antagonist mode; hits give low values | max response, negative = inhibition, % | actives 2.5% (n = 360,000); in the data active = max response below about -50%; inconclusive = no clear call, values can overlap the other calls; note: % is set by controls: 0 for no effect and ±100 for the full control effect
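Cells expressing the human receptor were seeded at 1500 cells/well, incubated overnight at 37 degrees C in 5% CO2, then exposed to library compounds with dopamine controls for 90 minutes at 37 degrees C before luminescent detection.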
RGS4 inh: human RGS4 inhibition; Transcreener GDP fluorescence polarization, RGS4-accelerated GTP hydrolysis; Potency, µM (highest dose often 114 µM), inactives show at the highest dose activity change, negative = inhibition, usual class: inhibitors; actives 0.039% (n = 390,000); active = well fitted inhibition curve with a large enough effect; inconclusive = small, poorly fitted or top-dose-only effect; inactive = no such curve, though single readings can be large or run the other way; note: potency is the fitted concentration of half-maximal effect; % is set by controls: 0 for no effect and ±100 for the full control effect; nearly all actives have a fitted effect of over 75% in size
Target sequence (P49798 whole entry, looked up): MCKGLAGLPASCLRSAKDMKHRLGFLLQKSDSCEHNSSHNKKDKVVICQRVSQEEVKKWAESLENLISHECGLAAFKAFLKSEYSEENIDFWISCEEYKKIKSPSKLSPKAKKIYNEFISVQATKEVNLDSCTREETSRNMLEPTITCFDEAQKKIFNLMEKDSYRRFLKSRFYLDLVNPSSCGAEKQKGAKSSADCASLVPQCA
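MLSMR compounds (23 nl, pin-transferred) preincubated 10 min at room temperature with a 500nM (2x) first reagent, then RGS4 at 900nM (2x) plus Transcreener GDP mix added; fluorescence polarization (620/688 nm) read before and after 90 min at 30 °C.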
Akt phos inh: Akt phosphorylation inhibition. Neuro2A IGF-stimulated pAkt S473 HTRF, 20 min; hits give low values. activity change, % for hits at 50 µM. actives 0.32% (n = 360,000). AID 651550; in the data active = activity change below about -80%; inconclusive = mostly about -51% to -80%; note: % is set by controls: 0 for no effect and ±100 for the full control effect
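Single-point screen (50 µM final compound) in Neuro2A cells stimulated 20 min with 6 nM IGF at 37 deg C. After lysis, Ser473-phosphorylated Akt read by HTRF (ex 330 nm, em 615/665 nm) as the 665/615 ratio.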
PI4K2A inh: blocks human PI4K2A kinase activity. purified PI4K2A, ADP-Glo luminescence, 1 h; hits give low values. activity change, negative = inhibition, % at 76.9 µM. actives 0.13% (n = 420,000). AID 1346378; in the data active = activity change below about -50%; inconclusive = mostly about -30% to -49%;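 note: -100% = wells without enzyme as full effect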
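ADP-Glo luminescence measured ADP generated by PI4K2A enzyme (4 ug/mL before mixing) with 1.2 mM PI substrate (pre-mix) and 300 microM ATP (pre-mix). Tris pH7.5 buffer with MgCl2, Triton X-100; 1 h reaction at ambient temperature.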
LDHA inh: inhibitors of human lactate dehydrogenase A; AID 1347041; activity change, % (values are at about 110 or 230 µM); actives 0.15% (n = 480,000); purified LDHA, NADH/diaphorase-resazurin fluorescence; hits give low values; P00338; in the data active = activity change below about -30%; inconclusive = mostly about -25% to -30%;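 note: plate controls were DMSO wells for no effect and wells without enzyme for full effect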
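Human LDH5 (2 nM) was incubated with 0.06 mM NADH and 0.2 mM pyruvate for 5 min at room temperature in Tris pH 7.4. Remaining NADH was coupled through diaphorase/resazurin, and resorufin fluorescence was read at 0 and 20 min.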
* marks the source's active call; other numbers are inactive results; i = inactive; ? = inconclusive; . = not tested or not shown; ! = not confirmed by another sample; [ ] = dose if it differs, or a comment. Sampled rows, rich in hits. Any-hit rate of the full collection: about 2.8%.

SMILES	DRD3 agonist	D3 antag	RGS4 inh	Akt phos inh	PI4K2A inh	LDHA inh
Cc1ccc(S(=O)(=O)N2CCn3cccc3C2c2ccccc2)cc1 (stereo not drawn)	.	.	.	.	.	6
Cc1ccc(C(CNC(=O)c2cccs2)N2CCC(C)CC2)o1 (stereo not drawn)	.	.	.	.	.	20
COc1cccc(-c2noc(-c3ccc(S(=O)(=O)N4CCCC4)o3)n2)c1	.	.	.	.	.	-11
CCCc1nnc(SCC(=O)N2CCCC(C)C2)n1CCOC (stereo not drawn)	-7	-58*	25%	i	-4	-10
Cc1cccnc1CCNC(=O)c1ccc(OC2CCN(Cc3ccccn3)CC2)cc1	-5	-13	-19%	i	-3	8
O=[N+]([O-])c1cc2cccnc2c2ncccc12	-7	-12	-5%	i	-6	-12
CC(C)c1ccc(NC(=O)/C=C/c2c(F)cccc2Cl)cc1	.	.	.	.	.	3
CCC1=C(c2ccc(C)cc2)S(=O)(=O)N=C1N1CCC(C(=O)Nc2ccc(OC)c(OC)c2)CC1	.	.	.	.	.	1
Cc1ccccc1N1CCN(Cc2ccc([N+](=O)[O-])o2)CC1	-21	-3	-12%	i	-14	-3
Cc1ccccc1C(=O)NCc1nnc(SCC(=O)N2c3ccccc3Sc3ccccc32)n1C	-5	-64*	-9%	i	-2	-2
COc1ccc(NC(=O)[C@H]2C[C@H](CC(C)C)N[C@]23C(=O)Nc2c(C)cc(Cl)cc23)cc1	.	.	.	.	.	3
Oc1oc(-c2ccccc2)nc1C=Nc1ccccc1	-8	-16	-7%	i	1	0
O=C(CCC(=O)Nc1ccccc1)NNC(=O)CCc1ccccc1	-2	8	6%	i	-12	-1
Cc1[nH]n(-c2ccccc2)c(=S)c1C=Nc1cccc([N+](=O)[O-])c1	-5	-100*	-193%	i	-16	-4
O=C(NCCCN1CCN(c2cccc(Cl)c2)CC1)c1nc(-c2ccncc2)no1	3	-64*	-8%	i	4	0
COC(=O)c1cccc(N2CCCC2=O)c1	0	-1	33%	i	-3	-9
Oc1ccc(/C=N/NC(=S)NCc2ccco2)cc1	4	11	-35%	-116%*	4	-3
Oc1c(Br)cc(Cl)cc1Cc1cc(Cl)cc(Br)c1O	.	.	.	.	.	-2
O=C(COC(=O)C1COc2ccccc2O1)NC(=O)NC1CCCC1 (stereo not drawn)	-10	-16	-5%	-98%*	-7	-2
CC(C)(C)c1cc(C(=O)N/N=C/c2ccc(-c3ccccc3[N+](=O)[O-])o2)n[nH]1	-28	?	?	i	1	8
Cc1ccc(C(=O)NC(NC(=S)Nc2ccc(S(N)(=O)=O)cc2)C(Cl)(Cl)Cl)cc1 (stereo not drawn)	2	8	-34%	i	-1	-34*
CN(C)CC/C=C1/c2cc(F)ccc2CSc2ccc(F)cc21	-26	?	-37%	i	0	-1
NNc1cccc2ncccc12	.	.	.	.	.	95
CCc1cccc(NS(=O)(=O)c2csc(C(N)=O)c2)c1	33*	20	1%	i	2	-1
CCOc1ccccc1N1CCN(CC(O)COc2ccc3c(C)cc(=O)oc3c2)CC1 (stereo not drawn)	-9	-70*	-25%	i	0	7
SMILES	DRD3 agonist	D3 antag	RGS4 inh	Akt phos inh	PI4K2A inh	LDHA inh
O=C(O)C1(c2ccc(Cl)cc2Cl)CCOCC1	.	.	.	.	.	1
CC(=O)Nc1cc(-c2ccc(CO)cc2)cn2c(-c3ccc(F)cc3)cnc12	-5	-50*	.	i	-4	1
Cc1ccccc1CCNC(=O)c1nccnc1N	.	.	.	.	.	4
COc1ccccc1N1CCN(CCOc2c(OC)cccc2OC)CC1	-8	-68*	-13%[56.9 µM]	i	0	-4
N[C@@H](Cc1cc(I)c(Oc2ccc(O)c(I)c2)c(I)c1)C(=O)O	-7	6	-43%	i	-3	-35*!
Cc1ccc2c(=O)c(-c3nc(-c4ccccc4C)no3)cn(CC(=O)NCc3cccs3)c2n1	.	.	.	.	.	2
CSc1ccc(CN(C)CC(=O)Nc2c(F)cccc2F)cc1	1	-10	3%	i	5	-33*
O=C(N/N=C/c1cccs1)c1cccc2ccccc12	.	.	.	.	.	-15
CN(C)CC/C=C1/c2ccc(F)cc2Sc2ccc(Cl)cc21	-10	-84*	-16%	i	1	-2
CN(CCCOc1ccccc1Br)Cc1ccccc1	-17	-98*	-9%	i	-7	-6
CCc1ccc(NC(=O)[C@H](NC(=O)[C@@H]2Cc3ccccc3CN2)c2ccccc2)cc1	-22	-101*	-31%[56.9 µM]	i	-1	0
COc1ccc(C(=O)Nc2cc3c(cc2N2CCCC2)n(C)c(=O)c(=O)n3C)cc1OC	1	.	4%	.	-2	4
CC(=O)c1ccc(-c2ccc([C@H]3[C@@H]4C=CCC[C@@]4(C)C(=O)N3Cc3ccccc3)c(F)c2)cc1	48*	0	-1%	i	-2	-3
O=C(NCc1ccccc1)C1c2ccccc2OCC(=O)N1CCc1ccccc1 (stereo not drawn)	1	6	.	i	0	-3
CSc1ccc(CN2CCC(C)(Oc3ccc(C(C)=O)cc3)C2)cc1 (stereo not drawn)	-9	-69*	.	i	5	-7
COC(=O)c1c(-c2ccc(OC)cc2)sc2ccc(-c3ccc4c(c3)OCO4)cc12	5	1	-3%	i	3	1
O=C(Nc1ccc(Sc2ccc(Br)cc2)cc1)c1n[nH]c(=O)c2ccccc12	.	.	.	.	.	-2
Nc1c(C(=O)Nc2nc3ccccc3s2)sc2nc(-c3cccs3)ccc12	3	-22	?	i	-63*	-17
CN1CCc2nc(SCc3ccc(Cl)cc3)c(C#N)c(-c3cccs3)c2C1	-38	-60*	?	i	3	6
COc1ccc(NC(=O)c2ccc(NC(=O)CN3CCN(c4ccc(O)cc4)CC3)cc2)cc1	82*	8	-13%	i	-30	11
COc1ccc(C[C@H]2CN3C(=NC[C@@H]3Cc3ccccc3)N2CCNC(=O)c2ccc(C)c(Br)c2)cc1	-51	-100*	-14%	i	-3	1
CC1CCCCC1NC(=O)c1cc(-c2ccccc2)nc2ccccc12 (stereo not drawn)	.	.	.	.	.	-7

Source: PubChem
